# Test results reported in the supplement of paper PMC11732987, “Enantioselective OTUD7B fragment discovery through chemoproteomics screening and high-throughput optimisation” (Communications Chemistry, 2025).
# A number with no mark means an inactive call.
# Columns and labels:
# Experiment in all cases: log2 ratio of Biotin-Ahx-Ub-VS probe labelling (fragment/DMSO); higher = less target engagement (more negative = stronger competition), active = hit call of the paper (q ≤ 0.05, log2 ratio ≤ -1)
# Conditions in all cases: compound concentration: 200 uM; treatment time: 3 h
# USP19 = target: T1, USP19 (UniProt O94966)
# T1 sequence (whole entry): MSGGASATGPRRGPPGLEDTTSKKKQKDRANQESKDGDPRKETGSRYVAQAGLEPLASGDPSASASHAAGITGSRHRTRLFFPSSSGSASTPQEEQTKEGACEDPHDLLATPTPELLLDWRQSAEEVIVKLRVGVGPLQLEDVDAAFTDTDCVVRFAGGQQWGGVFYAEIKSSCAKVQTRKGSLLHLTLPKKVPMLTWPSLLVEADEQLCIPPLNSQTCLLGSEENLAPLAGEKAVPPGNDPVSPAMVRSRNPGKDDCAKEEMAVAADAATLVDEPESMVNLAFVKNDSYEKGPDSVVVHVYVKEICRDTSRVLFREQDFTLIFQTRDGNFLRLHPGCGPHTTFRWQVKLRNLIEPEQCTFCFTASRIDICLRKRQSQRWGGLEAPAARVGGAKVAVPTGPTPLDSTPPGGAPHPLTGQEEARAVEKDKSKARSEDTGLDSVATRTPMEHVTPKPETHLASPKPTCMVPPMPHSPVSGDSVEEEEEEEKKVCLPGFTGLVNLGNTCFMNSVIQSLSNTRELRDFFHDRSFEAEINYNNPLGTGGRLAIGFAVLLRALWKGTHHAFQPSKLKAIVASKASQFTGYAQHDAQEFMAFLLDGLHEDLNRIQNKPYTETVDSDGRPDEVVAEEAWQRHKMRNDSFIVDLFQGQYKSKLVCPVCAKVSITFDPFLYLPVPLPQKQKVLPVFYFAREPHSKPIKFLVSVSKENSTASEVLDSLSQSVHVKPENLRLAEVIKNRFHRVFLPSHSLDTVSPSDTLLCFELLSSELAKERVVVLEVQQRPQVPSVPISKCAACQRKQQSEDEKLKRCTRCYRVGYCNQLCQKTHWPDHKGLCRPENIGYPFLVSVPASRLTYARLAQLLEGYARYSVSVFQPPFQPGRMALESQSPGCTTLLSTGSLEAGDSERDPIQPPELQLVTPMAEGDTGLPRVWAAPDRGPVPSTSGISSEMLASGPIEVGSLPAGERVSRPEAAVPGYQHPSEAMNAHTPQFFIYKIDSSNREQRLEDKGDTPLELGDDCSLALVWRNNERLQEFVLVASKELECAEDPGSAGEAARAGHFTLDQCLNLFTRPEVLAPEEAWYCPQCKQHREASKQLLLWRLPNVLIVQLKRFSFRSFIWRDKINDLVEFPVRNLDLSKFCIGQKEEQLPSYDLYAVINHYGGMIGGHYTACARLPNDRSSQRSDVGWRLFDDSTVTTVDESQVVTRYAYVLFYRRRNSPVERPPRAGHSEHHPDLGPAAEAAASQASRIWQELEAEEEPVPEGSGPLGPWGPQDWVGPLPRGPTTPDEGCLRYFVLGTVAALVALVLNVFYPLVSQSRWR
# Method in brief: (§1)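 Triplicate samples of HEK293T lysate, 495 µg each, received fragment at 200 µM or vehicle for 3 h, followed by Biotin-Ahx-Ub-VS (0.5 µM final) for 1 h. After NeutrAvidin enrichment of labelled DUBs and LysC/trypsin digestion, peptides were run by diaPASEF LC-MS/MS. The values are average log2 fragment/vehicle ratios from global-median-normalised Spectronaut label-free quantities, tested by unpaired t-test on proteins having ≥2 unique peptides.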
# USP24 = USP24 (UniProt Q9UPU5)
# Method in brief: as §1
# USP25 = target: T2, USP25 (UniProt Q9UHP3)
# T2 sequence (whole entry): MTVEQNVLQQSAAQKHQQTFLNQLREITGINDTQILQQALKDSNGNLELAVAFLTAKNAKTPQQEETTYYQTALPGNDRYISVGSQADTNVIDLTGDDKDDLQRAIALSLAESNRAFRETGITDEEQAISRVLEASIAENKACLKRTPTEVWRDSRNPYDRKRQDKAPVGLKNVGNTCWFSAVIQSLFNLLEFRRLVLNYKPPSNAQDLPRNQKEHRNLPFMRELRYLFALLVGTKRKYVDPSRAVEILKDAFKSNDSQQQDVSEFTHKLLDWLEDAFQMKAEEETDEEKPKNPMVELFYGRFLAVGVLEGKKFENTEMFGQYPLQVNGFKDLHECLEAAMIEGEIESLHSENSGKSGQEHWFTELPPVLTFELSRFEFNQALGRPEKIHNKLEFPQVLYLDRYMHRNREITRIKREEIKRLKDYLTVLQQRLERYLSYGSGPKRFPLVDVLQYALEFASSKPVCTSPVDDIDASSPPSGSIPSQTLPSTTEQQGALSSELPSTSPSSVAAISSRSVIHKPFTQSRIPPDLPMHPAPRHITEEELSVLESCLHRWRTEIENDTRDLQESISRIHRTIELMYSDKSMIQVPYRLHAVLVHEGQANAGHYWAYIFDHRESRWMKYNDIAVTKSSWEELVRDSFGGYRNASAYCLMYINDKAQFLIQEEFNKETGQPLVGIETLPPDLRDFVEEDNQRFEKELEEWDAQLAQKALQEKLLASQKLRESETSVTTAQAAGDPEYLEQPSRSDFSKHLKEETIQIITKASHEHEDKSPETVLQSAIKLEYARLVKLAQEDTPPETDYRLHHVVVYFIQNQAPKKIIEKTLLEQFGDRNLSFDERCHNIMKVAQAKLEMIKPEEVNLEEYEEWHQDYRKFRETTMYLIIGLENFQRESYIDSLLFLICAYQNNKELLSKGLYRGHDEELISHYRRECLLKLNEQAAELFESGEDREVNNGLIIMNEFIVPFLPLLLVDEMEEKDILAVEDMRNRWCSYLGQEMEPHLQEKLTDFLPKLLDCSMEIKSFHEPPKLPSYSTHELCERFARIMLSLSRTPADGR
# Method in brief: as §1
# USP28 = target: T3, USP28 (UniProt Q96RU2)
# T3 sequence (whole entry): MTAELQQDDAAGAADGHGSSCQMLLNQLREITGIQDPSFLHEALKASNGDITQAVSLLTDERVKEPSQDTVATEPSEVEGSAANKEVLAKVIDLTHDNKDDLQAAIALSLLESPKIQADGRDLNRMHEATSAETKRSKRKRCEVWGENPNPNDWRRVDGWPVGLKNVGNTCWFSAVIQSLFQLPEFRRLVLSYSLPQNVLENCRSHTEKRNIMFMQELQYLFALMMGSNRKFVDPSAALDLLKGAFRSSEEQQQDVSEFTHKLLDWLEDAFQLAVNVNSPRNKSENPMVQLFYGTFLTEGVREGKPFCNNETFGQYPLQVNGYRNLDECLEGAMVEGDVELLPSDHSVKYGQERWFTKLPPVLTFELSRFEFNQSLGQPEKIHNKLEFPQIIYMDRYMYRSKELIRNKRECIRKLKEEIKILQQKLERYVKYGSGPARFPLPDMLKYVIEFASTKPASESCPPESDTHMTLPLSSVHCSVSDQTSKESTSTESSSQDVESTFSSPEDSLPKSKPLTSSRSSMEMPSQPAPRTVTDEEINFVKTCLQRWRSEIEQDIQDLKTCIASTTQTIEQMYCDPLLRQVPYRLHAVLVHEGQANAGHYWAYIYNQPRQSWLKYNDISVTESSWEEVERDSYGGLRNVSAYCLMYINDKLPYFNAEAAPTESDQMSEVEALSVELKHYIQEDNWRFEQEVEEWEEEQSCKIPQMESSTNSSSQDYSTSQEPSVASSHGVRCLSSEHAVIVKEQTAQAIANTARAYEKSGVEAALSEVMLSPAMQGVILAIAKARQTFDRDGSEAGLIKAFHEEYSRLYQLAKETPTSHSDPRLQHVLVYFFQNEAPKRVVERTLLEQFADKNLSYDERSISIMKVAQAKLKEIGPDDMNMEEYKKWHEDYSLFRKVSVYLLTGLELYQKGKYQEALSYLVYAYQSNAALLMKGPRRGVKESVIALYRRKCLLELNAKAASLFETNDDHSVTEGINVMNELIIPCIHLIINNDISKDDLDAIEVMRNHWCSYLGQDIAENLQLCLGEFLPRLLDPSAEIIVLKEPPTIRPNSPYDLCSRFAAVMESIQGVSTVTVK
# Method in brief: as §1
# Chain of USP24 (Q9UPU5 whole entry): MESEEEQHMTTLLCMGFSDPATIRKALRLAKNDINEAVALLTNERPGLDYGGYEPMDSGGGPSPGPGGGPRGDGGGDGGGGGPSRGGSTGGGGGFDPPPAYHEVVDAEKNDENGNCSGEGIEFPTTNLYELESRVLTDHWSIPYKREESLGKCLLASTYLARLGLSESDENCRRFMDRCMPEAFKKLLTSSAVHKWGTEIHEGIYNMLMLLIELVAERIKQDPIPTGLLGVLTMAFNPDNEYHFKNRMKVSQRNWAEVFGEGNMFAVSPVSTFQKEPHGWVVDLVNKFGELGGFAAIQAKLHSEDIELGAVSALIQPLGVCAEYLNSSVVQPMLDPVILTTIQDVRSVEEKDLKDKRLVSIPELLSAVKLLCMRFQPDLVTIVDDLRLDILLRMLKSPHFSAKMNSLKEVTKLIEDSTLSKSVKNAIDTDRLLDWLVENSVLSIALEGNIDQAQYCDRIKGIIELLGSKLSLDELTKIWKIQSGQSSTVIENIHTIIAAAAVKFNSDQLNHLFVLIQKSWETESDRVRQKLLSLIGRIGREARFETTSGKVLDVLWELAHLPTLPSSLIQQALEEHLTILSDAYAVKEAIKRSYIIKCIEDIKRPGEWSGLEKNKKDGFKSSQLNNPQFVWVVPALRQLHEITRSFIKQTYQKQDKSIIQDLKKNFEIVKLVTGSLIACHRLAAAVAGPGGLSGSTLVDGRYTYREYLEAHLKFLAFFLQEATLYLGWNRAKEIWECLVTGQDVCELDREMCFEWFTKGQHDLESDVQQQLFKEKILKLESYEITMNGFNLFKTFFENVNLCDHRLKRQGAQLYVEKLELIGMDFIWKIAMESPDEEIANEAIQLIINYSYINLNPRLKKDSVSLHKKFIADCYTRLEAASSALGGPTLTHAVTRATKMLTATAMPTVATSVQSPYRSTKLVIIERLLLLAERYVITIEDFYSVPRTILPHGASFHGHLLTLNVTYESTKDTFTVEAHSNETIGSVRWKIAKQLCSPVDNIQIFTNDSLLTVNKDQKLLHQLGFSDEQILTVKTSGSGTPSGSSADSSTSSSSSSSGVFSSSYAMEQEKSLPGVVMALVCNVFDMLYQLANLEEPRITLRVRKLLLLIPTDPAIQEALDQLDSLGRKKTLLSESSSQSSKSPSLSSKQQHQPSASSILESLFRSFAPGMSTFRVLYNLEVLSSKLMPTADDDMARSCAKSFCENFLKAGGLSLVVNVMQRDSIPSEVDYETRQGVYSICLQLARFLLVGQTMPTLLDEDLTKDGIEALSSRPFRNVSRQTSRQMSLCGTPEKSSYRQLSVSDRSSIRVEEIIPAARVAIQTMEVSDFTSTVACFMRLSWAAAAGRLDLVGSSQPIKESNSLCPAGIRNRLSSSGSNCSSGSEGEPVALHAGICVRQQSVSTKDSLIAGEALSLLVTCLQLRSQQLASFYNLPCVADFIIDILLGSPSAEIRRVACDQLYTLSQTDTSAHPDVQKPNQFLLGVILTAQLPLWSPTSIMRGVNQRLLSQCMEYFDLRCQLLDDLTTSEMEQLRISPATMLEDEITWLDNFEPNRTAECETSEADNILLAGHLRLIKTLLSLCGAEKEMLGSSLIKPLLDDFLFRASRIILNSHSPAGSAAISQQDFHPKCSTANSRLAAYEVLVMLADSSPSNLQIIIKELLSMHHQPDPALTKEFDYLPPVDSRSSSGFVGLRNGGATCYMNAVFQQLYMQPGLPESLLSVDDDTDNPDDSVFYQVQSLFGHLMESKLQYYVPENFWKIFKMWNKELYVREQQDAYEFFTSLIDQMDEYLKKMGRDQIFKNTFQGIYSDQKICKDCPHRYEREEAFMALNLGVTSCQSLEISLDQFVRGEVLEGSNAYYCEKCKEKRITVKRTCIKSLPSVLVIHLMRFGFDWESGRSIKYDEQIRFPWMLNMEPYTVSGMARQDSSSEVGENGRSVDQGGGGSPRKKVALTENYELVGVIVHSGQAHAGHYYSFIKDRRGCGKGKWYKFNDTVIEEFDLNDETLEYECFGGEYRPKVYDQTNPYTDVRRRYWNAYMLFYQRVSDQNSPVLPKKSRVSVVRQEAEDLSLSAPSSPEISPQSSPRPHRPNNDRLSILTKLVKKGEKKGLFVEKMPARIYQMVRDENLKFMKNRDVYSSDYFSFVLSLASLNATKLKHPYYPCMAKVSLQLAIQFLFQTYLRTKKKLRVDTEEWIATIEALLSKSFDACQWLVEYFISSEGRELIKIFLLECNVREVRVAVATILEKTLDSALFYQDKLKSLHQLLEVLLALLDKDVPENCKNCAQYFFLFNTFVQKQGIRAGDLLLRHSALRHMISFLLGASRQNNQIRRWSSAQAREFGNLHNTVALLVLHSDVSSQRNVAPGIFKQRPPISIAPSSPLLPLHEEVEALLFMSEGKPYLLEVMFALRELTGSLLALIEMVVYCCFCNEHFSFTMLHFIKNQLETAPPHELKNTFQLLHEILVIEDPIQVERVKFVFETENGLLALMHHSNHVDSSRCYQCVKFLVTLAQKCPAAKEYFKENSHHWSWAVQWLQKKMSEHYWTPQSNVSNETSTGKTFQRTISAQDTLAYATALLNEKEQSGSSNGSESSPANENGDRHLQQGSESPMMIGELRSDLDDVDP
smiles,measurement,setting,value
O=C(CCl)N1c2ccccc2NC(=O)C12CCCC2,log2 ratio of Biotin-Ahx-Ub-VS probe labelling,USP19,-0.0862
same,log2 ratio of Biotin-Ahx-Ub-VS probe labelling,USP24,-2.66 (active)
same,log2 ratio of Biotin-Ahx-Ub-VS probe labelling,USP25,-0.252
same,log2 ratio of Biotin-Ahx-Ub-VS probe labelling,USP28,-0.397
